# Results published in PubChem BioAssay AID652283 (National Center for Advancing Translational Sciences (NCATS), 2013).
# Records with an inconclusive call do not appear. Unmarked numbers belong to inactive results. Active and inactive are the calls of the source. Calls follow the shape of the dose curve; as a rule, active = well fitted inhibition curve with a large enough effect; inconclusive = small, poorly fitted or top-dose-only effect; inactive = no such curve, though single readings can be large or run the other way.
# Assay: qHTS Assay for Lipid Storage Modulators: COS7 Assay against Probe and Analogs
# Settings: COS7 lipid droplet area, BODIPY imaging, 18 h; cells loaded with 400 µM oleic acid
# Outline: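 Lipid droplets, stained with BODIPY 493/503 (nuclei with Hoechst), were counted from microscope images by visual examination and image segmentation. Before fixation, COS7 cells had 17-18 h compound exposure with 400 microM oleic acid in 5% FBS medium, 0.2% DMSO.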
SMILES,max response [%],Potency
O=C(NC1CCCc2c1cnn2-c1ccc(F)cc1F)C1CC1 (stereo not given),3.35,–
O=C(NCCc1ccc(OCC(F)(F)F)c(OCC(F)(F)F)c1)c1cc2sccc2n1Cc1ccccc1,–,2.96 µM (active)
CCOc1ccc(CCNC(=O)c2cc3sccc3n2Cc2ccc(-n3cncn3)cc2)cc1OCC,–,5.9 µM (active)
CC(C)(C)OC(=O)NCCOCCOCCOc1cccc(-n2ncc3c2CCCC3NC(=O)c2ccccn2)c1 (stereo not given),–,14.8 µM (active)
CC(C)Oc1ccc(CCNC(=O)c2cc3sccc3n2Cc2ccccc2)cc1OC(C)C,–,1.66 µM (active)
COc1cccc(-n2ncc3c2CCCC3NC(=O)c2ccccn2)c1 (stereo not given),–,5.9 µM (active)
CCOc1ccc(CCNC(=O)C2CCCCC2)cc1OCC,-8.52,–
CCOc1ccc(C(C)CNC(=O)c2cc3sccc3n2Cc2ccccc2)cc1OCC (stereo not given),–,11.8 µM (active)
CCOc1ccc(CCNC(=O)c2ccc3[nH]ccc3c2)cc1OCC,20.9,–
CCOc1ccc(CCNC(=O)c2cccc(C(=O)c3ccccc3)c2)cc1OCC,–,14.8 µM (active)
CCn1c(C(=O)NCc2ccc(OC)c(OC)c2)cc2sccc21,0.0567,–
Cc1ccc(NC(=O)c2ccc(CN3CCN(C)CC3)cc2)cc1Nc1nc(-c2cccnc2)cs1,-0.902,–
CN(C)CC(=O)NC1CCCc2c1cnn2-c1ccc(F)cc1F (stereo not given),19.8,–
O=C(NC1CCCc2c1cnn2-c1ccc(F)cc1F)C1CCCCN1 (stereo not given),-10.9,–
CCN(CC)C(=O)C1CCN(C(=O)C(C)(C)NC(=O)Nc2ccccc2Cl)CC1,-9.22,–
